Reference: PubChem BioAssay (Tox21)
Results filed as inconclusive are left out. Calls of active or inactive are those of the source. Unless noted, the call rests on the fitted dose curve; in most records, active means well fitted curve in the direction sought with a large enough effect in the repeat runs; inconclusive means weak or mixed curves; inactive means no such curve, though single readings can be large; an effect the other way counts as inactive or inconclusive.

Experiments:
[1] = qHTS assay to identify small molecule agonists of the sonic hedgehog signaling (Shh) pathway (AID 1259368; calls by dose curve;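 further: NIH/3T3-derived 3T3Gli1-Luc cells carrying a stable Gli1-driven firefly luciferase reporter; series mostly up to about 92 µM; nearly all actives have a fitted effect of over 15% in size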)
Outline: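 Read-out: firefly luciferase luminescence from a Gli1 response element reporter stably integrated in NIH/3T3-derived 3T3Gli1-Luc cells, measured 30 min at room temperature after reagent addition. Compound exposure lasted 24 hr at 37 C, 5% CO2.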

[2] = qHTS assay to identify small molecule antagonists of the sonic hedgehog signaling (Shh) pathway (AID 1259369; calls by dose curve; further: nearly all actives have a fitted effect of over 45% in size)
Outline: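 Luminescence readout: firefly Luc under Gli1 response element in 3T3Gli1-Luc cells (NIH/3T3 clone). Antagonist mode, stimulation by conditioned medium; compound exposure 24hr at 37 C, 5% CO2.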

[3] = molecular target: Estrogen receptor beta (Homo sapiens) (UniProt Q92731); assay: qHTS assay to identify small molecule agonists of the estrogen receptor beta (ER-beta) signaling pathway (AID 1259377; active means well fitted activation curve with a large enough effect in the signal ratio in the repeat runs, not every such curve was filed as active; the % refers to the signal ratio)
Outline: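 Read-out: beta-lactamase FRET fluorescence. Cell line: ER-beta-UAS-bla HEK293T in 2% charcoal-stripped FBS. Exposure: 16 hr at 37C. Substrate step: 2 h at room temperature.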

[4] = molecular target: Estrogen receptor beta (Homo sapiens) (UniProt Q92731); assay: qHTS assay to identify small molecule antagonists of the estrogen receptor beta (ER-beta) signaling pathway (AID 1259378; active means well fitted inhibition curve with a large enough effect in the signal ratio in the repeat runs, not every such curve was filed as active; the % refers to the signal ratio)
Outline: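 ER-beta-UAS-bla HEK293T cells in 2% charcoal-stripped FBS medium treated with compound plus 1nM final 17-beta-estradiol for 16 hr at 37C. Beta-lactamase reporter read by FRET substrate fluorescence after 2 hours at room temperature.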

[5] = qHTS assay to identify small molecule agonists of the androgen receptor (AR) signaling pathway in the presence of an antagonist - cell viability counter screen (AID 1259379); further: nearly all actives have a fitted effect of over 25% in size; further: potency means the concentration at half of the fitted maximal effect
Outline: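 Viability counter screen: CellTiter-Fluor fluorescence, measured in the same wells as the luciferase read-out. MDA-kb2 cells, 3,000/well, with nilutamide at 3.0uM final and compounds at 15 concentrations, 16 hr at 37C, 0% CO2.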

[6] = qHTS assay to identify small molecule agonists of the estrogen receptor beta (ER-beta) signaling pathway - cell viability counter screen (AID 1259380); further: nearly all actives have a fitted effect of over 30% in size
Outline: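 Luminescence read-out (CellTiter-Glo, 30 min, room temp) taken in the same wells as the beta-lactamase reporter assay; ER-beta-UAS-bla HEK293T cells exposed to DMSO-dissolved compounds for 16 hr at 37C in 2% charcoal-stripped FBS medium.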

[7] = qHTS assay to identify small molecule antagonists of the estrogen receptor beta (ER-beta) signaling pathway - cell viability counter screen (AID 1259382); further: series mostly up to about 92 µM; nearly all actives have a fitted effect of over 55% in size
Outline: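 Luminescent ATP read-out (CellTiter-Glo, 30 min, RT) taken in the same wells as the bla reporter assay. HEK293T ER-beta-UAS-bla cells in 2% charcoal-stripped FBS were exposed to compounds with 1nM E2 for 16 hr at 37C.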

[8] = qHTS assay to identify small molecule agonists or antagonists of the thyroid stimulating hormone receptor (TSHR) signaling pathway - wild type cell line counter screen (AID 1259384; calls by dose curve)
Outline: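 Wild-type Hek293 cells, 800/well, 18 h at 37C, then compound with Ro20-1724 for 30 min RT. cAMP by HTRF (cAMP-d2/anti-cAMP cryptate), 1 h RT, fluorescence read. 15 concentrations, triplicates.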

[9] = molecular target: Thyrotropin receptor (Homo sapiens) (UniProt P16473); assay: qHTS assay to identify small molecule antagonists of the thyroid stimulating hormone receptor (TSHR) signaling pathway (AID 1259385; calls by dose curve; further: nearly all actives have a fitted effect of over 20% in size)
Outline: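 TSHR-HEK293 cells (800/well) plated 18 h, then compounds with Ro20-1724 and TSH at 1.5 ng/mL final, 30 min at room temperature. cAMP quantified by HTRF (cAMP-d2/anti-cAMP-cryptate, 1 h); 15 concentrations in triplicate.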

[10] = qHTS assay to identify small molecule agonists of the estrogen receptor alpha (ER-alpha) signaling pathway in the presence of an antagonist - cell viability counter screen (AID 1259386);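 further: series mostly up to about 92 µM; cells exposed to compounds for 22 h at 37 °C before the viability read; nearly all actives have a fitted effect of over 30% in size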
Outline: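 Read-out: CellTiter-Fluor fluorescence after 1hr reagent incubation, measured in the same wells as the luciferase readout. VM7Luc4E2 cells were exposed to 15 compound concentrations with 10.0nM ICI-182,780 for 22hr at 37C.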

[11] = molecular target: Progesterone receptor (Homo sapiens) (UniProt P06401); assay: qHTS assay to identify small molecule agonists of the progesterone receptor (PR) signaling pathway (AID 1346784; calls by dose curve; further: nearly all actives have a fitted effect of over 30% in size)
Outline: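 Compounds were tested for PR agonism in HEK 293T cells bearing a beta-lactamase gene under UAS control. Treatment lasted 16 hr at 37C; signal came from fluorescence of a FRET substrate.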

[12] = molecular target: Progesterone receptor (Homo sapiens) (UniProt P06401); assay: qHTS assay to identify small molecule antagonists of the progesterone receptor (PR) signaling pathway (AID 1346795; active means well fitted inhibition curve with a large enough effect in the signal ratio in the repeat runs, not every such curve was filed as active; the % refers to the signal ratio)
Outline: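 In HEK293T cells bearing the PR-UAS-bla reporter, compound effects on promegestone-driven (1 nM) beta-lactamase expression are assessed after 16 hr using a fluorescent FRET substrate incubated 2 hr at room temperature.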

[13] = qHTS assay to identify small molecule antagonists of the progesterone receptor (PR) signaling pathway - cell viability counter screen (AID 1346798); further: series mostly up to about 92 µM; nearly all actives have a fitted effect of over 50% in size
Outline: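 Following a 4 hr attachment, PR-UAS-bla HEK293T cells in charcoal-stripped FBS medium were exposed to compounds with R5020 for 16 hr; CellTiter-Glo was added and luminescence read after 30 min at room temperature.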

[14] = qHTS assay to identify small molecule antagonists of the TGF-beta/Smad signaling pathway - cell viability counter screen (AID 1346824); further: nearly all actives have a fitted effect of over 50% in size
Outline: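 SBE-bla HEK 293T cells, incubated overnight, then compound plus 0.25 ng/mL TGF-beta1 (stock added) for 5 hr at 37 C. Viability was read in the same wells by CellTiter-Glo luminescence after 30 min at room temperature.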

[15] = qHTS assay to identify small molecule agonists of the TGF-beta/Smad signaling pathway - cell viability counter screen (AID 1346829); further: top concentration of the series differs between compounds; nearly all actives have a fitted effect of over 45% in size
Outline: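 Cytotoxicity counter screen: CellTiter-Glo luminescence (30 min, room temperature) measured in the SBE-bla HEK 293T reporter wells after 5 hr compound treatment at 37 C and the 2 hr substrate step.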

[16] = qHTS assay to identify small molecule agonists of the TGF-beta/Smad signaling pathway (AID 1346859; active means well fitted activation curve with a large enough effect in the signal ratio in the repeat runs, not every such curve was filed as active; the % refers to the signal ratio; further: series mostly up to about 77 µM)
Outline: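 Each well held 4,000 SBE-bla HEK 293T cells incubated overnight before compound addition; 5 hr later the cleavable FRET substrate went on for 2 hr at room temperature, and fluorescence was read at two emissions.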

[17] = molecular target: Thyrotropin-releasing hormone receptor (Homo sapiens) (UniProt P34981); assay: qHTS assay to identify small molecule antagonists of the thyrotropin-releasing hormone receptor (TRHR) signaling pathway (AID 1346877; active means well fitted inhibition curve with a large enough effect in the repeat runs, not every such curve was filed as active; further: series mostly up to about 51 µM)
Outline: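 HEK293/TRHR cells, 18 h, 37 °C; Ca2+ dye 2 h; cpd 5 min RT; TRH 1 nM final; fluorescence read 3 min, 1 s intervals; 15 concs, triplicate.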

[18] = qHTS assay to identify small molecule agonists of the progesterone receptor (PR) signaling pathway - cell viability counter screen (AID 1346799; calls by dose curve; further: nearly all actives have a fitted effect of over 45% in size)
Outline: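 Here, 3,000 PR-UAS-bla HEK293T cells per well were treated with compounds for 16 hr after a 6 hr preincubation at 37C and 5% CO2; cell viability is the CellTiter-Glo luminescence signal.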

[19] = molecular target: Estrogen receptor (Homo sapiens) (UniProt P03372); assay: qHTS assay to identify small molecule agonists of the estrogen receptor alpha (ER-alpha) signaling pathway in the presence of an antagonist (AID 1259383; calls by dose curve; further: top concentration of the series differs between compounds; nearly all actives have a fitted effect of over 15% in size)
Outline: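 Luciferase luminescence (ONE-Glo, 30min at room temperature) measured in VM7Luc4E2 cells after 22hr compound exposure at 15 concentrations, with 10.0nM ICI-182,780 final present; cells express endogenous ER-alpha and carry four EREs upstream of luciferase.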

Measured: Potency

Sequence of Thyrotropin-releasing hormone receptor (Homo sapiens) (P34981 whole entry, looked up): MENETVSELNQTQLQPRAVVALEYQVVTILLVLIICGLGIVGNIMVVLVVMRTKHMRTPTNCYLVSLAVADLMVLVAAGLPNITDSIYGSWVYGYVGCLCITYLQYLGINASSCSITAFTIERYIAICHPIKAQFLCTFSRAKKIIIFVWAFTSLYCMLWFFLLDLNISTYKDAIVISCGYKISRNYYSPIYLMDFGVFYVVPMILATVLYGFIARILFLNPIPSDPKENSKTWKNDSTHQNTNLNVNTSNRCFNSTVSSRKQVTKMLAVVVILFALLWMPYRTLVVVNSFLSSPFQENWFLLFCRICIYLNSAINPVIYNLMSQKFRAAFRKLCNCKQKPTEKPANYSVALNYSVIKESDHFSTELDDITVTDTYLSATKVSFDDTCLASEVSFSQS
Sequence of Progesterone receptor (Homo sapiens) (P06401 whole entry, looked up): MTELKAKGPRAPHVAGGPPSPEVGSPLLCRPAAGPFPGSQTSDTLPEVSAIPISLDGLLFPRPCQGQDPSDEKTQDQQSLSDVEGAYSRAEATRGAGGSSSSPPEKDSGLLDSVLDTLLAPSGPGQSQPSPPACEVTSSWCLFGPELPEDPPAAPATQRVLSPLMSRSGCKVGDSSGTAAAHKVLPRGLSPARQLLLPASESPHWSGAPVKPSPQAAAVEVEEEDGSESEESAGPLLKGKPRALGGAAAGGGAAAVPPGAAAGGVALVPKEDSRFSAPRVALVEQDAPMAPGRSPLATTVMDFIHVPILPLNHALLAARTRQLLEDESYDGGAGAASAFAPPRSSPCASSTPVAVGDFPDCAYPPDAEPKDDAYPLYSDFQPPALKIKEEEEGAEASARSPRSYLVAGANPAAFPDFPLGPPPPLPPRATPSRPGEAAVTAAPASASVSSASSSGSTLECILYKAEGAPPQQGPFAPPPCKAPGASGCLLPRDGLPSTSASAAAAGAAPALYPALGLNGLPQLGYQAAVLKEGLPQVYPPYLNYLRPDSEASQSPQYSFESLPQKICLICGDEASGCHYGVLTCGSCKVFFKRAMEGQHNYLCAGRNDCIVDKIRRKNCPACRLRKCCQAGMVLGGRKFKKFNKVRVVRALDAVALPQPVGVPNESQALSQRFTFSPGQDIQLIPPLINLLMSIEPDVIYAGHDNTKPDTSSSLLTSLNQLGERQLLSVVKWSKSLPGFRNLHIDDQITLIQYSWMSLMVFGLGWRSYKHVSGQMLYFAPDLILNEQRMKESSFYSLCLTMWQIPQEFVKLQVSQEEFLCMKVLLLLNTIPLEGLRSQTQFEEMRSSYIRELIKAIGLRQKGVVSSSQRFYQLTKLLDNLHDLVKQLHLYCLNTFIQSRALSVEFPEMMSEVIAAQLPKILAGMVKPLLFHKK
Sequence of Estrogen receptor (Homo sapiens) (P03372 whole entry, looked up): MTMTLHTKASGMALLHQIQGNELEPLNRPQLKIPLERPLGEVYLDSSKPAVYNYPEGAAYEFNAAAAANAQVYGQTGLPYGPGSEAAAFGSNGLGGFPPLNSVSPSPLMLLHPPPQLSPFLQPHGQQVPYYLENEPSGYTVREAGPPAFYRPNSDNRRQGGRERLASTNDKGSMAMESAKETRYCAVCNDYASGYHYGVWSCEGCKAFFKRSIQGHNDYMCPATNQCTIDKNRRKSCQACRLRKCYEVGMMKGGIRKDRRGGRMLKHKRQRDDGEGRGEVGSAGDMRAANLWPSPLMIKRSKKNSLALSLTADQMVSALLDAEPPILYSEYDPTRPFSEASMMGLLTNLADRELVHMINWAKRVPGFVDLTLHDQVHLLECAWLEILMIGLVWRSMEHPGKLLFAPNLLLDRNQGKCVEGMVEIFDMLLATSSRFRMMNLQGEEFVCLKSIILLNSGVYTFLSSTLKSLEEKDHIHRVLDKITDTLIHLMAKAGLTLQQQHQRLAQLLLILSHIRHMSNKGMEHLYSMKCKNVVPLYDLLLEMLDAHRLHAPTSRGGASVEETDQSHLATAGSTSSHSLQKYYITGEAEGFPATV
Sequence of Thyrotropin receptor (Homo sapiens) (P16473 whole entry, looked up): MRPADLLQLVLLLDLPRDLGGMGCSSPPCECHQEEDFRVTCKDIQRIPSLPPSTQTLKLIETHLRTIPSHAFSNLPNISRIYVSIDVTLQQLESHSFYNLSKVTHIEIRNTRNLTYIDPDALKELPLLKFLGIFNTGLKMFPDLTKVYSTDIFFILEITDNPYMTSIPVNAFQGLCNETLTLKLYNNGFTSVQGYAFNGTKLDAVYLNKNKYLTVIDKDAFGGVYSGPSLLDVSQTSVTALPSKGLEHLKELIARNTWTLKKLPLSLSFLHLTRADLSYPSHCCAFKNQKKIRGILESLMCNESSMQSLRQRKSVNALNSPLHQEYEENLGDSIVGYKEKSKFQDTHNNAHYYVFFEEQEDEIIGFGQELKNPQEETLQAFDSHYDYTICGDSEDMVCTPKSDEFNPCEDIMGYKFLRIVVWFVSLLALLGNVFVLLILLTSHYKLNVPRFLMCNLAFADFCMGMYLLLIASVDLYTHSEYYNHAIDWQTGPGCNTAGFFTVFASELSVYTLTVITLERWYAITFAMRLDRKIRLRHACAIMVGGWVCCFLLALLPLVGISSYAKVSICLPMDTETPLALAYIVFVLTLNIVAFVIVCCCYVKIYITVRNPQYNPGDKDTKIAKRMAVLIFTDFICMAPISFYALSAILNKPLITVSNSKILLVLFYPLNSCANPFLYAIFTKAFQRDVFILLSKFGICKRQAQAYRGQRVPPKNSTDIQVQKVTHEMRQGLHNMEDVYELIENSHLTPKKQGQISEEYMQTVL
Sequence of Estrogen receptor beta (Homo sapiens) (Q92731 whole entry, looked up): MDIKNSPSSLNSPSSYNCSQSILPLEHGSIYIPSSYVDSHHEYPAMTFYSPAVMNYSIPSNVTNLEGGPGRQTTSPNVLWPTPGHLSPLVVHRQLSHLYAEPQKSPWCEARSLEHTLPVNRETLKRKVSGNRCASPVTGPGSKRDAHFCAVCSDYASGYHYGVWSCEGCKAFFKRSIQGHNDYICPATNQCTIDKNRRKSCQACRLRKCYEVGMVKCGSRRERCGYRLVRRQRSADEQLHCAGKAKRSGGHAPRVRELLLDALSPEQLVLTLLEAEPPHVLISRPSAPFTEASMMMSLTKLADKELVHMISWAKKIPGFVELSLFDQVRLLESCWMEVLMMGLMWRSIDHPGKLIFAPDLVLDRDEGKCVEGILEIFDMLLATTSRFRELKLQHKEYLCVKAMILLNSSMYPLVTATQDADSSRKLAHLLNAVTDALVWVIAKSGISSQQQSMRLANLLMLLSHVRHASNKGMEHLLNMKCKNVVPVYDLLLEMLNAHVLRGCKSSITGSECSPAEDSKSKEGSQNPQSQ

C=CC(=O)OC
not listed: [18] | [19]
inactive: all other assays above

CCCCCC[N+](=O)[O-]
not listed: [19]
inactive: all other assays above

O=[N+]([O-])c1ccccc1CCl
not listed: [10] | [11] | [12] | [16] | [18]
inactive: all other assays above

C[N+](C)(C)CCCl
inactive: all assays above

Clc1cc(C(Cl)(Cl)Cl)cnc1Cl
active: [5] 24.3 µM
not listed: [15] | [16]
inactive: all other assays above

CCCCCCCCCC(=O)O[C@H]1CC[C@H]2[C@@H]3CCC4=CC(=O)CC[C@@H]4[C@H]3CC[C@]12C
not listed: [8] | [9] | [11] | [12] | [15]
inactive: all other assays above

CCOP(O)OCC
not listed: [16] | [17] | [19]
inactive: all other assays above

CCCN(CCCl)c1c([N+](=O)[O-])cc(C(F)(F)F)cc1[N+](=O)[O-]
not listed: [12] | [13] | [15]
inactive: all other assays above
